The record followed here is PubChem BioAssay (Tox21).

Experiment [1] can be described thus: qHTS assay to test for compound auto fluorescence at 535 nm (green) in HEK293 cells (AID 720680).
Experiment [2] can be described thus: qHTS assay to test for compound auto fluorescence at 460 nm (blue) in HEK293 cell free culture (AID 720681). The method, boiled down: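 Compounds were added to cell-free DMEM with 10% FBS and fluorescence read directly. The blue channel used 405 nm excitation and 460 nm emission, with triamterene as the reference fluorophore.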
The nature of experiment [3]: qHTS assay to test for compound auto fluorescence at 535 nm (green) in HEK293 cell free culture (AID 720682). The method, boiled down:
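Green-channel intensity (Ex/Em 485/535 nm) was recorded from compound-treated wells containing only DMEM with 10% FBS. Fluorescein provided the equivalency standard.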

Experiment [4] can be described thus: qHTS assay to test for compound auto fluorescence at 590 nm (red) in HEK293 cell free culture (AID 720683). The method, boiled down: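 Cell-free wells of DMEM with 10% FBS received compound, and intrinsic fluorescence was read at excitation/emission 540/590 nm. Values expressed as equivalence to Rose Bengal sodium.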
A short description of experiment [5]: qHTS assay to test for compound auto fluorescence at 590 nm (red) in HepG2 cell free culture (AID 720684). The method in brief:
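Rose Bengal sodium served as the reference for red signal. Test compounds were dispensed into serum-containing MEM (10% FBS) without cells, and plates were read at 540/590 nm.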

Experiment [6] can be described thus: qHTS assay to test for compound auto fluorescence at 460 nm (blue) in HepG2 cell free culture (AID 720685). The method in brief:
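Cell-free plates of MEM plus 10% FBS received 23 nL compound or DMSO vehicle; blue-channel (405/460 nm) intensity scored against triamterene as reference fluorophore.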

Experiment [7] in a line: qHTS assay to test for compound auto fluorescence at 535 nm (green) in HepG2 cell free culture (AID 720686).
The nature of experiment [8]: qHTS assay to test for compound auto fluorescence at 460 nm (blue) in HepG2 cells (AID 720687). The method in brief:
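HepG2 cells in MEM with 10% FBS, attached overnight at 37 C, were exposed to compound or DMSO for 1 hr at 37 C, 5% CO2. Blue fluorescence was read at 405/460 nm, with triamterene as reference fluorophore.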

Experiment [9] concerns the target Glucocorticoid receptor (Homo sapiens) (UniProt P04150). As to the kind of experiment: qHTS assay to identify small molecule agonists of the glucocorticoid receptor (GR) signaling pathway (AID 720691; active = well fitted activation curve with a large enough effect in the signal ratio in the repeat runs, not every such curve was filed as active; the % refers to the signal ratio). The method, boiled down: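 Measures GR pathway activation through a GRE-beta-lactamase reporter stably integrated in HeLa cells, with 18 h compound treatment at 37 C and fluorescence detection using a FRET substrate.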

Experiment [10] shares this target. The experiment is described as follows: qHTS assay to identify small molecule antagonists of the glucocorticoid receptor (GR) signaling pathway (AID 720692; active = well fitted inhibition curve with a large enough effect in the signal ratio in the repeat runs, not every such curve was filed as active; the % refers to the signal ratio). The method in brief: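 Tox21 10K library screened in concentration-response for blockade of dexamethasone (5 nM final)-induced GRE-bla reporter activity in HeLa cells; 18 h treatment, fluorescence read.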

Experiment [11] can be described thus: qHTS assay to identify small molecule antagonists of the glucocorticoid receptor (GR) signaling pathway - cell viability counter screen (AID 720693). Also: nearly all actives have a fitted effect of over 55% in size.
Experiment [12] in a line: qHTS assay for identifying genotoxic compounds that show differential cytotoxicity against isogenic chicken DT40 cell lines with known DNA damage response pathways - wild type cell line (AID 743012). Also: nearly all actives have a fitted effect of over 60% in size. Also: potency is read from the fitted curve at half-maximal effect. The method in brief: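 Endpoint: CellTiter-Glo luminescence, 30 min RT. Cells: wild type DT40, 300/well. Exposure: compounds in DMSO, 40 h, 37 C/5% CO2, after ~0.5 h pre-incubation.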

Experiment [13] can be described thus: qHTS assay for identifying genotoxic compounds that show differential cytotoxicity against isogenic chicken DT40 cell lines with known DNA damage response pathways - Rev3 mutant cell line (AID 743014). Also: nearly all actives have a fitted effect of over 55% in size.
Experiment [14] in a line: qHTS assay to identify small molecule antagonists of the androgen receptor (AR) signaling pathway - cell viability counter screen (AID 743033; also: nearly all actives have a fitted effect of over 45% in size).
The target of experiment [15] is Androgen receptor (Homo sapiens) (UniProt P10275). The experiment is described as follows: qHTS assay to identify small molecule agonists of the androgen receptor (AR) signaling pathway (AID 743036; active = well fitted activation curve with a large enough effect in the signal ratio in the repeat runs, with a control signal flat, not every such curve was filed as active; the % refers to the signal ratio). The method, boiled down:
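Cell-based FRET reporter assay: HEK293 line with a UAS-beta-lactamase construct, compounds added in DMSO, 16 h exposure at 37C, then 2 h substrate step at room temperature and fluorescence intensity read.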

Experiment [16] shares this target. The experiment is described as follows: qHTS assay to identify small molecule agonists of the androgen receptor (AR) signaling pathway using the MDA cell line (AID 743040; also: nearly all actives have a fitted effect of over 20% in size). The method, boiled down:
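Luciferase read-out, ONE-Glo, 30 min RT. Cells: MDA-kb2 AR-luc, MMTV promoter with AR and GR response elements. Compound exposure 16 h, 37C, 0% CO2, after 5 h pre-incubation. qHTS agonist mode.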

Experiment [17] in a line: qHTS assay to identify small molecule antagonists of the androgen receptor (AR) signaling pathway using the MDA cell line - cell viability counter screen (AID 743041; also: nearly all actives have a fitted effect of over 45% in size; also: potency is read from the fitted curve at half-maximal effect). The method in brief:
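Cytotoxicity counter screen: MDA-kb2 AR-luc cells, compound + R1881, 16 h, 37C, 0% CO2; CellTiter-Fluor added at 15.5 h, fluorescence read after 30 min.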

In experiment [18] the target is Androgen receptor (Homo sapiens) (UniProt P10275). The experiment is described as follows: qHTS assay to identify small molecule antagonists of the androgen receptor (AR) signaling pathway using the MDA cell line (AID 743042; also: nearly all actives have a fitted effect of over 55% in size). The method, boiled down: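 MDA-kb2 breast carcinoma cells carrying MMTV-luciferase (AR/GR responsive) were co-treated with compounds and the agonist R1881 for 16 h at 37C. Inhibition read as ONE-Glo luminescence; CellTiter-Fluor fluorescence measured in parallel for cytotoxicity.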
Androgen receptor (Homo sapiens), sequence (P10275 whole entry, looked up): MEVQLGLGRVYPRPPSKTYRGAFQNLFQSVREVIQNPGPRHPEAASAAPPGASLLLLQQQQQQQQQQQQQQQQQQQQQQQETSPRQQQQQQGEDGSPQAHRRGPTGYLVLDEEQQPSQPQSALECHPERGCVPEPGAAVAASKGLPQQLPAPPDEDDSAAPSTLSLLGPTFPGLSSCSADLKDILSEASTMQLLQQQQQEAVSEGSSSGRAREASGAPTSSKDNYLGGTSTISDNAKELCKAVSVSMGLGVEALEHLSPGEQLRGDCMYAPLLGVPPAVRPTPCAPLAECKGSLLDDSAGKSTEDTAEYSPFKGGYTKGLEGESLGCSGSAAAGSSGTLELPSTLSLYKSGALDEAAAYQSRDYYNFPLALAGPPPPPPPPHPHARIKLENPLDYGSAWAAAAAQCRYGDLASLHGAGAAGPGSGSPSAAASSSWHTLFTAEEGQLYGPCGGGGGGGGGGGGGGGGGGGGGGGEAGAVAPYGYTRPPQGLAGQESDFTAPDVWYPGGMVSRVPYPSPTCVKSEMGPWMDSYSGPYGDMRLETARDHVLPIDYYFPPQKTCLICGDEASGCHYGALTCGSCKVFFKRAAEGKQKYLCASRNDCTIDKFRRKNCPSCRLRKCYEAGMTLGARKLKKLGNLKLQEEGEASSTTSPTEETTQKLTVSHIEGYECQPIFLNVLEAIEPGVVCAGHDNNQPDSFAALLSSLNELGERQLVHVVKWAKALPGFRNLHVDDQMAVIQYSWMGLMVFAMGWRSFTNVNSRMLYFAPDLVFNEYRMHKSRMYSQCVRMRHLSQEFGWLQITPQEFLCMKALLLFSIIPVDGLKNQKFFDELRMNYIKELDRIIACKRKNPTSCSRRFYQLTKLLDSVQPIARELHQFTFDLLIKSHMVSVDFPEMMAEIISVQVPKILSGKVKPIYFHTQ

Experiment [19] can be described thus: qHTS assay for identifying genotoxic compounds that show differential cytotoxicity against isogenic chicken DT40 cell lines with known DNA damage response pathways - Rad54/Ku70 mutant cell line (AID 743015). Also: nearly all actives have a fitted effect of over 60% in size. Also: potency is read from the fitted curve at half-maximal effect.

A number with no mark means an inactive call. Results filed as inconclusive are left out. Active and inactive are the calls of the source. Unless noted, calls follow the shape of the dose curve; as a rule, active = well fitted curve in the direction sought with a large enough effect in the repeat runs; inconclusive = weak or mixed curves; inactive = no such curve, though single readings can be large; an effect the other way counts as inactive or inconclusive.
% is scaled to controls: 0 for no effect and ±100 for the full control effect.

Glucocorticoid receptor (Homo sapiens), sequence (P04150 whole entry, looked up): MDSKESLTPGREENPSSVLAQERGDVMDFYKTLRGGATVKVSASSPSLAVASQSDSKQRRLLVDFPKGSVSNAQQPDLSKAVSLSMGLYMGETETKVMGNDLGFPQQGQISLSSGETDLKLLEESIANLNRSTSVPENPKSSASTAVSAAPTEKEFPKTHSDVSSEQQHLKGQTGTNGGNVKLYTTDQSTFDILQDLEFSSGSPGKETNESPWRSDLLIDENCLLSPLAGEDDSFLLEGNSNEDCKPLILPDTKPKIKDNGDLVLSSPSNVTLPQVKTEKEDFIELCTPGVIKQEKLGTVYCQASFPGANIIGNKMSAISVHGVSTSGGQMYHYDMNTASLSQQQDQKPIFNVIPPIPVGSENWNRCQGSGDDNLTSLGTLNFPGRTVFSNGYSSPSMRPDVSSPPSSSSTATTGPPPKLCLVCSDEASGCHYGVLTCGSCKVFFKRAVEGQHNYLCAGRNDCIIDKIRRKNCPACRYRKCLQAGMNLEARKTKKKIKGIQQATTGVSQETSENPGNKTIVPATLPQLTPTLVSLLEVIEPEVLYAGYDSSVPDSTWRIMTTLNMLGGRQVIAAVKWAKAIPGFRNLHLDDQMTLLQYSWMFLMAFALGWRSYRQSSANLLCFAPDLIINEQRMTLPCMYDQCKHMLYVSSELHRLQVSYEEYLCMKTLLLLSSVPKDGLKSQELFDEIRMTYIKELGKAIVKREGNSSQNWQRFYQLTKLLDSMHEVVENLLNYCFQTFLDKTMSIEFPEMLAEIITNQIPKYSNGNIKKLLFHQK

Turning to `C=C(C)C(=O)OCCN(CC)CC`, the result in [1], in [2], in experiment [3], in experiment [4], in experiment [5] and in experiment [6] was inactive. Further, the call in [7], in experiment [8], in experiment [10], in [11], in experiment [15] and in experiment [16] was inactive. Also, the Potency entry in [9], in [12], in experiment [13], in [14], in experiment [17] and in [18] was “inactive” in each case.
Regarding `COCCOCCOCCOCCOCCO`, the call in experiment [1], in [2], in experiment [3], in [4], in experiment [5] and in [6] was inactive. Further, the call in experiment [7], in experiment [8], in [10] and in [11] was inactive. Besides, the Potency entry in [9], in experiment [12], in experiment [13], in experiment [14] and in experiment [17] was “inactive” throughout.
On to `CCO[Si](CCCS)(OCC)OCC`, for which the call in experiment [1], in [2], in experiment [3], in experiment [4], in [5] and in experiment [6] was inactive. Besides, the result in [7], in experiment [8], in experiment [10] and in experiment [11] was inactive. Besides, the Potency entry in [9], in [12], in experiment [19] and in [14] was “inactive” throughout.
In the case of `CC(=O)Nc1ccc(S(=O)(=O)Nc2ccc([N+](=O)[O-])cc2)cc1`, the result in experiment [1], in experiment [2], in experiment [3], in experiment [4], in [5] and in experiment [6] was inactive. Besides, the result in experiment [7], in experiment [8], in [10] and in [11] was inactive. In addition, the Potency entry in experiment [9], in [12], in [13] and in [17] was “inactive” each time.
As for `Cc1nc2n(c(=O)c1CCN1CCC(c3noc4cc(F)ccc34)CC1)CCC[C@H]2O`, the outcome in [1], in [2], in experiment [3], in [4], in [5] and in [6] was inactive. The compound was classed as inactive in [7], in experiment [8], in [10] and in experiment [11]. Also, the Potency entry in experiment [9], in [12], in experiment [13], in experiment [19], in experiment [14] and in experiment [17] was “inactive” throughout.
For the compound `Cc1ccccc1OCC(O)CO` (stereo not drawn), the call in [1], in experiment [2], in [3], in experiment [4], in [5] and in experiment [6] was inactive. Further, the compound was classed as inactive in experiment [7], in experiment [8], in experiment [10] and in experiment [11]. In addition, the Potency entry in experiment [9], in experiment [12], in [13], in experiment [19], in [14] and in experiment [17] was “inactive” each time.
For `CCCCCCOC(=O)CC`, the call in experiment [1], in experiment [2], in experiment [3], in [4], in [5] and in [6] was inactive. Moreover, the call in experiment [7], in [8], in experiment [10] and in experiment [11] was inactive. In addition, the Potency result in experiment [9], in experiment [12], in [13], in experiment [14] and in experiment [17] was “inactive” each time.
For the compound `CCCOC(OCCC)OCCC`, the result in [1], in [2], in experiment [3], in experiment [4], in experiment [5] and in [6] was inactive. Also, the result in experiment [7], in experiment [8], in experiment [10] and in experiment [11] was inactive. The Potency result in experiment [9], in experiment [12], in experiment [13], in experiment [14] and in experiment [17] was “inactive” each time.
For the compound `CC[C@H](C)C(=O)O[C@H]1C[C@H](O)C=C2C=C[C@H](C)[C@H](CC[C@@H](O)C[C@@H](O)CC(=O)O)[C@H]21`, the call in [1], in [2], in experiment [3], in experiment [4], in experiment [5] and in experiment [6] was inactive. Besides, the compound was classed as inactive in experiment [7], in [8], in experiment [10] and in experiment [11]. For the same compound, the Potency result in [9], in experiment [12], in [14] and in experiment [17] was “inactive” in each case.
Consider `CNS(=O)(=O)CCc1ccc2[nH]cc(C3CCN(C)CC3)c2c1`, for which the call in experiment [1], in [2], in [3], in [4], in [5] and in [6] was inactive. Further, the call in experiment [7], in experiment [8], in [10] and in [11] was inactive. Besides, the Potency result in [9], in experiment [12], in experiment [14] and in experiment [17] was “inactive” each time.
With `C[C@H](N)[C@H](O)c1cccc(O)c1`, the fluorescence, % of fluorescein in [1] is 0.0113% [at 18.6 µM]. Further, the fluorescence, % of fluorescent control was 2.08% [at 18.6 µM] in experiment [2], 0.0224% [at 18.6 µM] in experiment [4], 1.92% [at 18.6 µM] in experiment [6] and 1.56% [at 18.6 µM] in experiment [8]. Moreover, the activity change in [3] is 0.048% [at 18.6 µM]. The fluorescence, % of Rose Bengal in experiment [5] was -0.249% [at 18.6 µM]. Also, the fluorescence, % of fluorescein control in [7] is 0.027% [at 18.6 µM]. Moreover, the Potency entry in experiment [9], in experiment [12], in experiment [13], in [19] and in [14] was “inactive” in each case. In experiment [10], the result was inactive.
`CC(CN)CC(C)(C)CCN` (stereo not drawn): the result in experiment [1], in [2], in [3], in [4], in experiment [5] and in experiment [6] was inactive. The compound was classed as inactive in experiment [7], in experiment [8] and in experiment [10]. Further, the Potency entry in [9] and in experiment [14] was “inactive” each time. For the same compound, the Potency in [12] was 44.4 µM (active); in [19], 44.4 µM (active); in experiment [17] it was 6.27 µM (active).
For `CCN1CCc2nc(N)oc2CC1`, the call in [1], in experiment [2], in [3], in [4], in experiment [5] and in experiment [6] was inactive. Also, the outcome in experiment [7], in [8] and in [10] was inactive. In addition, the Potency result in experiment [9], in [12], in [13], in experiment [19], in [14] and in experiment [17] was “inactive” throughout.
`CCCCCCCCOS(=O)(=O)O`: the result in [1], in experiment [2], in experiment [3], in experiment [4], in [5] and in [6] was inactive. The call in experiment [7], in experiment [8] and in experiment [10] was inactive. The Potency entry in experiment [9], in [12], in [13], in experiment [19], in experiment [14] and in experiment [17] was “inactive” throughout.
Regarding `Cc1ccccc1N=O`, the call in [1], in experiment [2], in experiment [3], in [4], in [5] and in [6] was inactive. Also, the compound was called inactive in experiment [7], in experiment [8] and in experiment [10]. In addition, the Potency result in [9], in experiment [12], in experiment [19], in experiment [14] and in experiment [17] was “inactive” each time.
